The full list was thinned out, with hits kept by preference.
CHX counter = affects cycloheximide protein synthesis inhibition readout, counter-screen; cell reporter, cycloheximide protein synthesis inhibition counterscreen; max response, %; 12% of 300,000 active; in the data active = max response mostly above about 13%, no sharp cut-off; inactive = mostly below about 14%; note: read at 38.3 µM for the half of the compounds with a filed dose; 0% is about no effect
Sm TGR inh = inhibitors of Schistosoma mansoni thioredoxin glutathione reductase; Potency, µM (top dose mostly 114 µM), for the others: top-dose activity change, negative = inhibition, hits mostly inhibitors; purified TGR, DTNB reduction, TNB absorbance 405 nm; 3% of 360,000 active; AID 485364; note: potency is the fitted concentration of half-maximal effect; % is set by controls: 0 for no effect and ±100 for the full control effect; nearly all actives have a fitted effect of over 60% in size
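TGR 20 nM + NADPH 100 uM (dispensed conc.), cpd preinc 15 min RT; start with NADPH (500 uM addition) then DTNB (15 mM addition). Kinetic TNB absorbance, 405 nm filter. Four-parameter Hill fit across titration.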
LmPK inh = blocks Leishmania mexicana pyruvate kinase activity. Q27686. purified LmPK, Kinase-Glo ATP luminescence, 1 h. Potency, µM (top dose mostly 57.5 µM), without a hit: at the highest dose activity change, negative = inhibition, hits mostly inhibitors. 0.37% of 290,000 active; note: potency is the fitted concentration of half-maximal effect; % is set by controls: 0 for no effect and ±100 for the full control effect
Target sequence (Q27686 whole entry, looked up): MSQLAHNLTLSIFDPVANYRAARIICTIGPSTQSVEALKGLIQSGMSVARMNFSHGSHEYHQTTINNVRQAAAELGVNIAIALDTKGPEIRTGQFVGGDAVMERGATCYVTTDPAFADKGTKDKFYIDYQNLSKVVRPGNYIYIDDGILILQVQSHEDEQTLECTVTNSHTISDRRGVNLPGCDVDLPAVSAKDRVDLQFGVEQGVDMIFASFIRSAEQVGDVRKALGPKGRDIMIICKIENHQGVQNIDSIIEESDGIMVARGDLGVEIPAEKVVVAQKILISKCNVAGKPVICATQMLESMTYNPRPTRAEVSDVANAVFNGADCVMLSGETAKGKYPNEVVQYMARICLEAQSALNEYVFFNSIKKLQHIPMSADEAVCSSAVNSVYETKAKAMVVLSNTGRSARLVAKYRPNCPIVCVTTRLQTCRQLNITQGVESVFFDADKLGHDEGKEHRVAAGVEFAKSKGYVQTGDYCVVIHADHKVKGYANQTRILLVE
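Purified LmPK (0.1 nM) with 0.5 mM PEP and 0.1 mM ADP in imidazole buffer pH 7.2 with MgCl2/KCl, 1 h at room temperature. ATP formed was read by luciferase luminescence and normalized to no-enzyme and uninhibited controls.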
Shiga inhibitor = Shiga toxin inhibition. Vero cells, Shiga toxin protein synthesis inhibition reporter. inhibition, % at 38.7 µM. 9.2% of 290,000 active; in the data active = inhibition mostly above about 28%, no sharp cut-off; inactive = mostly below about 43%; note: 0% is about no effect
TbPYK inhibitor = blocks Trypanosoma brucei pyruvate kinase; Q57TT1; TbPYK enzyme, Kinase-Glo Plus ATP luminescence, 45 min; Potency, µM (doses to about 76.8 µM), without a hit: at the top dose activity, negative = inhibition, most hits filed as inhibitors; 0.12% of 410,000 active; AID 624173; note: potency is the fitted concentration of half-maximal effect; % is set by controls: 0 for no effect and ±100 for the full control effect; nearly all actives have a fitted effect of over 50% in size
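TbPYK + substrate in 50 mM TEA pH 7.2, 100 mM KCl, 10 mM MgCl2, 0.05% BSA, 0.01% Tween-20; cpd pinned; ADP 130 uM final; 45 min RT; Kinase-Glo Plus 10 min; luminescence endpoint.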
FBPA Giardia inh = blocks Giardia fructose-bisphosphate aldolase activity | A8B2U2 | purified Giardia FBPA | Potency, µM (highest dose often 59.6 µM), for inactives: at the highest dose activity, negative = inhibition, usual class: inhibitors | 0.71% of 290,000 active | AID 2451; note: potency is the fitted concentration of half-maximal effect; % is set by controls: 0 for no effect and ±100 for the full control effect; nearly all actives have a fitted effect of over 55% in size
Target sequence (A8B2U2 whole entry, looked up): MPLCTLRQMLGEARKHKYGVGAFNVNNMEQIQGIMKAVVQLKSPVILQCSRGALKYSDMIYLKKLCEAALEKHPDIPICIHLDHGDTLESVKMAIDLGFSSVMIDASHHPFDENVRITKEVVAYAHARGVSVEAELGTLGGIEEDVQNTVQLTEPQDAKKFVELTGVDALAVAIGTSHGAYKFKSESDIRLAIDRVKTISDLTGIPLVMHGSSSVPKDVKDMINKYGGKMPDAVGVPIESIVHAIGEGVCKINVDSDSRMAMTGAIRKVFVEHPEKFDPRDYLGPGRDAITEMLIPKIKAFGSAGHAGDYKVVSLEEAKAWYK
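Giardia FBPA (40 nM reagent) was preincubated 10 min at RT with compound (up to 57.5 uM final), then substrate plus GAPDH/TPI/NAD/arsenate coupling system with diaphorase/resazurin was added; resorufin fluorescence (525/598 nm) was read after 20 min.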
* hit, by the source's call; u = inconclusive; x = no result shown; [ ] = dose if it differs, or a comment. Unless noted, calls come from the whole dose curve; as a rule, active = well fitted curve in the direction sought with a large enough effect; inconclusive = small, poorly fitted or top-dose-only effect, or another doubt; inactive = no such curve, though single readings can be large; an effect the other way counts as inactive or inconclusive.

SMILES | CHX counter | Sm TGR inh | LmPK inh | Shiga inhibitor | TbPYK inhibitor | FBPA Giardia inh
S=C(N/N=C/c1ccc(Cl)c(Cl)c1)Nc1ccccc1Cl | 22.7* | 0.2% | 0.5% | 30.2 | -6.7% | 0.9%
COc1ccc([N+](=O)[O-])cc1NC(=O)C(C)OC(=O)/C=C/c1ccco1 (stereo not drawn) | 17.4* | 50.1µM* | 1.3% | 35.6* | -12.8% | -0.3%
Cc1ccc(C(c2c(O)nc3n(c2=O)CCS3)c2c(O)nc3n(c2=O)CCS3)cc1 | -2.5 | 2.82µM* | 6.7% | -5.4 | -10.1% | -5.2%
COc1ccc(C(=O)N/N=C(\C)CC(=O)Nc2cccc(C(F)(F)F)c2)cc1 | 39.0* | -6.2% | 7.0% | 81.5* | -3.0% | -26.6%
COc1ccc(/C=C2\SC(=Nc3ccccc3OC)NC2=O)cc1 | 20.4* | -1.7% | 0.7% | 68.5 | 4.0% | -0.2%
COC(=O)C(C)Sc1n[nH]c(=S)s1 (stereo not drawn) | -3.1 | -2.0% | 27.4% | -21.3 | u | u
Cn1c(-c2nonc2N)nc2ccccc21 | 0.3 | 8.7% | 2.0% | -4.2 | -1.0% | -2.6%
O=C(N/N=C1/C[C@@H](O)[C@@H](O)[C@@H]2[C@@H]3C(=O)N(Cc4ccc5c(c4)OCO5)C(=O)[C@H]3CC[C@H]12)OCc1ccccc1 | x | x | x | x | x | 5.4%[12.9 µM]
O=C(CSc1nnc(-c2ccc(O)cc2)o1)Nc1ccccc1Br | 28.1* | -3.7% | -1.2% | 75.7* | -1.3% | 4.2%
COc1ccc2c(c1OC)C(=O)N(c1ccccc1)C2=O | 39.4* | 12.3% | -2.0% | 47.2* | 1.6% | 4.6%
COc1ccc(Cl)cc1NC(=S)Nc1cccnc1 | -2.1 | 12.6µM* | 0.8% | -8.4 | 0.3% | -7.4%
COc1ccc2cc(C(=O)C3CCCN(C(=O)CCc4ccccn4)C3)ccc2c1 (stereo not drawn) | 23.7* | x | 2.3% | 31.3* | -16.7% | -0.2%
NC(=O)c1ccccc1NC(=O)Cn1nc(Cc2cccnc2)c2ccccc2c1=O | x | -12.0% | x | x | -4.7% | x
CN(CC(=O)NC(=O)NCc1ccccc1)Cc1ccc(Cl)c(Cl)c1 | 4.7 | -3.4% | -0.4% | 16.3 | -11.8% | -1.3%
Cc1[nH]c2ccc(OCc3ccccc3)cc2c1CCN | -5.1 | 24.9% | 5.0% | -6.1 | 0.9% | -16.7%
COc1ccc(N2C(=O)C(Cl)=C(Nc3ccccc3O)C2=O)cc1 | 27.1 | 39.8µM* | 4.4% | 53.2 | -12.5% | -15.9%
COc1ccc2c(c1)CC(NC(=O)Nc1ccc(NC(C)=O)cc1)CO2 (stereo not drawn) | x | -1.5% | x | x | -6.8% | x
O=C(COC(=O)c1ccccc1Nc1ccccc1)Nc1ccccc1 | 0.5 | -6.2% | -1.7% | 2.8 | -4.1% | -2.9%
CCc1ccc(S(=O)(=O)NCc2nc3cccnc3n2Cc2ccccc2Cl)cc1 | x | -0.7% | x | x | 1.5% | x
CN(C)/C=N/C(=S)Nc1ccccc1F | 27.6* | -0.8% | -7.8% | 90.2 | -2.5% | -8.3%
CCOc1ccccc1Oc1ncnc2c1oc1ccccc12 | x | 2.3% | x | x | 6.6% | x
CC(=O)Nc1ccc2nc(NC(=O)COc3ccccc3Cl)sc2c1 | 26.2* | 19.2% | -2.6% | 43.2* | -0.8% | 0.0%
Cn1cc([N+](=O)[O-])c(C(=O)Nc2ccc(C(=O)N3CCCCC3)cc2)n1 | 11.2 | 7.9% | -7.2% | 29.2* | 2.3% | 1.2%
COc1ccc(OCC(=O)Nc2ccc(-c3nc4cc(C)c(C)cc4o3)cc2)cc1 | 50.6* | -14.7% | x | 97.8* | -3.6% | x
O=C(CNC(=O)c1ccco1)Nc1ccncc1 | x | -8.0% | x | x | -1.6% | x
SMILES | CHX counter | Sm TGR inh | LmPK inh | Shiga inhibitor | TbPYK inhibitor | FBPA Giardia inh
O=C(Nc1nc2c(s1)CCCC2)c1cc(-c2ccc3c(c2)OCO3)nc2ccccc12 | 26.3* | -2.7% | 7.4% | 38.9 | x | -7.5%
COc1cccc(NC(=S)NCc2cccnc2)c1 | -3.5 | 44.7µM* | 0.0% | 18.3 | -10.6% | -0.8%
O=C(Nc1nnc(S(=O)(=O)Cc2ccc(F)cc2)s1)c1ccccc1F | 5.7 | -6.5% | -8.9% | 8.2 | 3.8% | x
CCn1cc(C2=NC(CC(C)C)CO2)c2ccccc21 (stereo not drawn) | 22.2* | 3.3% | -2.1% | 51.1 | 5.3% | -4.3%
CCCCn1c(N)c(N(CC(C)C)C(=O)CSCc2cccc(C)c2)c(=O)[nH]c1=O | x | -9.9% | x | x | -3.2% | x
COc1ccc(/C=C2\SC(=NCc3ccccc3)NC2=O)cc1 | 8.8 | -3.9% | 7.5% | 5.0 | 1.7% | 1.9%
Cc1ccccc1-c1nnn(Cc2ccc(F)cc2Cl)n1 | 17.8 | -7.5% | -1.4% | 24.0* | -5.3% | -0.4%
N#CC1=C(N)Oc2c(ccc3ccccc23)C1c1ccsc1 (stereo not drawn) | 20.3* | u | 4.1% | 57.4* | 3.0% | u
COc1ccccc1NC(=O)c1sc2nc(-c3ccco3)ccc2c1N | 19.8* | u | 3.6% | 69.9 | -5.8% | -0.5%
COc1cc(/C=C/C(=O)O[C@H]2CC[C@]34C[C@]35CC[C@]3(C)[C@@H]([C@H](C)CCC=C(C)C)CC[C@@]3(C)C5CCC4C2(C)C)ccc1O (stereo partly drawn) | x | x | x | x | 0.0% | x
Cc1ccc(C(=O)/C=C/Nc2ccccc2C(N)=O)cc1 | 19.4* | 9.7% | u | 24.4 | 10.8% | -3.1%
Cc1nnc(Sc2cc(NCCO)c([N+](=O)[O-])c3nonc23)s1 | -1.7 | u | -2.5% | -6.3 | -6.7% | u
CCN1CCN(C(c2ccccc2)c2nnnn2Cc2ccc(OC)cc2)CC1 (stereo not drawn) | -7.9 | 44.0% | 3.3% | -12.7 | 2.2% | 2.9%
O=C(NNC1=C(C(=O)C(F)(F)F)CCC1)c1cccnc1 | 37.5* | x | 7.6% | 50.4 | 1.9% | 4.3%
O=C(CSc1nnc(-c2cccnc2)o1)N1CCCCC1 | 4.9 | 6.1% | -7.2% | 31.7 | -0.1% | 6.5%
Cc1c(Cl)cccc1NC(=O)c1ccc(C(=O)Nc2cccc(Cl)c2C)cc1 | x | -2.5% | x | x | -0.5% | x
CCOc1ccc(C(c2c(C)n(C)n(-c3ccccc3)c2=O)c2c(C)n(C)n(-c3ccccc3)c2=O)c(O)c1 | x | x | x | x | -6.1% | x
CC1CN(C(=O)Nc2ccc3snnc3c2)c2ccccc21 (stereo not drawn) | 26.7* | 0.7% | 6.0% | 36.4* | -9.4% | -24.1%
CCCn1ccc2c(OCC(=O)Nc3ccc(F)cc3F)cccc2c1=O | x | 6.6% | x | x | -8.3% | x
Cc1ccc2nc(C)cc(N/N=C/c3cccnc3)c2c1 | -4.6 | 3.1% | 3.1% | 19.8 | -5.6% | 0.5%
c1ccc(N2CCN(c3ncnc4c3oc3ccccc34)CC2)cc1 | -1.2 | -14.6% | -8.8% | -22.8 | 2.9% | 0.1%
COCCn1c(C)cc(O)c(C(c2ccc(Cl)cc2)N2CCN(c3ccccc3)CC2)c1=O (stereo not drawn) | x | 2.82µM* | x | x | -11.3% | x
CCOc1cccc(C(=O)NNC(=O)C2C3C=CC(C3)C2C(=O)O)c1 (stereo not drawn) | 19.6* | 3.7% | -1.2% | 28.3 | 3.5% | x
O=C(Nc1ccc(Cl)cc1C(F)(F)F)c1ccccc1 | 15.8* | 1.9% | -2.9% | 14.9 | 5.6% | 6.5%
CC1CCN(C(=O)c2cc3ccccc3cc2O)CC1 | 13.2 | 2.1% | -5.4% | 21.6 | -3.5% | x
Cn1cnc([N+](=O)[O-])c1S(=O)(=O)Oc1ccccc1 | x | x | x | x | -2.1% | x

Screens from PubChem.
